The values that follow come from PubChem BioAssay (Tox21).

A number with no mark means an inactive call. Inconclusive results are not listed. The source made the active and inactive calls. Unless noted, calls come from the whole dose curve; as a rule, active = well fitted curve in the direction sought with a large enough effect in the repeat runs; inconclusive = weak or mixed curves; inactive = no such curve, though single readings can be large; an effect the other way counts as inactive or inconclusive.

Experiment [1] can be described thus: qHTS assay for small molecule agonists of the p53 signaling pathway (AID 651631; calls by dose curve; note: nearly all actives have a fitted effect of over 15% in size). The note with it: HCT-116 p53RE-bla reporter, beta-lactamase FRET ratio, 16 h; series mostly up to 73.3 µM. The method, boiled down: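 Testing took place in human colorectal HCT-116 cells with stable p53RE-driven beta-lactamase. After 16 h of compound exposure at 37 °C, a FRET substrate was added and fluorescence recorded 2 h later.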
For orientation: In qHTS, concentration-response curves come from the screen itself.

A short description of experiment [2]: qHTS assay for small molecules that induce genotoxicity in human embryonic kidney cells expressing luciferase-tagged ATAD5 (AID 651632). Note: nearly all actives have a fitted effect of over 15% in size. To be noted: HEK293T ATAD5-luciferase induction, 16 h; series mostly up to 83.3 µM. The method, boiled down: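 HEK293T cells carrying a luciferase reporter tagged to ATAD5 were exposed to compound or DMSO vehicle for 16 hr at 37C, 5% CO2. Amplite was added, and after 30 min at room temperature luciferase activity was read as a marker of ATAD5 induction.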

Experiment [3] can be described thus: qHTS assay for small molecule agonists of the p53 signaling pathway - cell viability (AID 651633; calls by dose curve; note: nearly all actives have a fitted effect of over 30% in size). The note with it: p53RE-bla HCT-116 viability, ATP luminescence, 16 h; series mostly up to 83.3 µM. The method, boiled down:
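p53RE-bla cells were treated with compound for 16 hours at 37 C. Cytotoxicity was then measured as CellTiter-Glo luminescence after 30 min at room temperature.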

Experiment [4] is described as follows: qHTS assay for small molecules that induce genotoxicity in human embryonic kidney cells expressing luciferase-tagged ATAD5 - cell viability (AID 651634; calls by dose curve; note: nearly all actives have a fitted effect of over 25% in size). To be noted: HEK293T ATAD5-luc cells viability, CellTiter-Fluor, 15.5 h; series mostly up to 83.3 µM. The method, boiled down: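 HEK293T cells expressing luciferase-tagged ATAD5 were exposed to compound or DMSO for 15.5 hr at 37C, 5% CO2. Viability was then read as live-cell protease activity by CellTiter-Fluor fluorescence after 30 min at 37C.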

Experiment [5] in a line: qHTS assay to test for compound auto fluorescence at 590 nm (red) in HepG2 cells (AID 720674). To be noted: HepG2 autofluorescence, red 540/590 nm, 1 h; series mostly up to 91.3 µM. The method, boiled down:
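HepG2 cells, 2,000 per well in MEM with 10% FBS, attached overnight at 37 C, then got 23 nL compound or DMSO. After 1 hr at 37 C, 5% CO2, red fluorescence was read at 540/590 nm against Rose Bengal sodium as reference.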

A short description of experiment [6]: qHTS assay to test for compound auto fluorescence at 535 nm (green) in HepG2 cells (AID 720675). To be noted: green autofluorescence 485/535 nm, 1 h; series mostly up to 91.3 µM.
A short description of experiment [7]: qHTS assay to test for compound auto fluorescence at 460 nm (blue) in HEK293 cells (AID 720678). The note with it: blue autofluorescence 405/460 nm; series mostly up to 91.3 µM. A digest of the protocol:
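Triamterene serves as the blue fluorophore standard. Compound signal at 405/460 nm is read in HEK293 wells (2,000 cells, 10% dialyzed FBS) after overnight treatment at 37C.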

Experiment [8] in a line: qHTS assay to test for compound auto fluorescence at 590 nm (red) in HEK293 cells (AID 720679). The note with it: red autofluorescence 540/590 nm; series mostly up to 91.3 µM. The method, boiled down:
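We plated HEK293 cells in 10% dialyzed FBS medium, let them adhere for 4-5 hr, then added 23 nL compound. Overnight at 37C and 5% CO2 preceded fluorescence measurement at 540/590nm.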

Experiment [9] is described as follows: qHTS assay for small molecule disruptors of the mitochondrial membrane potential - cell viability (AID 720634; calls by dose curve;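 note: human HepG2 liver cancer cells; nearly all actives have a fitted effect of over 20% in size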). To be noted: HepG2 viability, ATP luminescence (CellTiter-Glo), 1 h; series mostly up to 83.2 µM. A digest of the protocol: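 HepG2 cells seeded overnight at 37 C, then exposed to compound or DMSO for 1 hr at 37 C, 5% CO2. m-MPI dye added, then CellTiter-Glo for 30 min at room temperature; viability read as ATP luminescence.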

The nature of experiment [10]: qHTS assay for small molecule disruptors of the mitochondrial membrane potential (AID 720635). Note: potency is the fitted concentration of half-maximal effect. The note with it: HepG2 mitochondrial membrane potential, Mito-MPS dye ratio; series mostly up to 83.2 µM. A digest of the protocol: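 HepG2 cells exposed to compound 1 hr at 37C, then Mito-MPS dye 30 min. Ratio read of aggregate (540/590 nm) versus monomer (490/535 nm) fluorescence.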
% is set by controls: 0 for no effect and ±100 for the full control effect.

For `COc1cc2c(cc1N)oc1ccccc12`, the Potency result in experiment [1], in experiment [2], in [3] and in [4] was “inactive” each time. For the same molecule, the molecule was classed as inactive in experiment [5], in experiment [6], in [7] and in experiment [8].
As for `CCCN(CCC)C(=O)C(CCC(=O)O)NC(=O)c1ccccc1` (stereo not given), the Potency entry in experiment [1], in [2], in [3], in [4] and in experiment [9] was “inactive” in each case. The result in experiment [5], in experiment [6], in [7] and in experiment [8] was inactive.
Regarding `COC(=O)c1ccc2cc(C(=O)OC)ccc2c1`, the Potency entry in experiment [1], in [2], in [3], in [4] and in experiment [9] was “inactive” in each case. Moreover, in experiment [5], the fluorescence, relative to Rose Bengal is 0.064% [at 18.6 µM]. Moreover, in experiment [6], the fluorescence, % of fluorescein control is -0.0327% [at 18.6 µM]. The fluorescence, % of triamterene in [7] was -0.0093% [at 18.6 µM]. Moreover, the fluorescence, % of fluorescent control in [8] is 0.496% [at 18.6 µM].
With `OC[C@H]1O[C@@H](O[C@H]2[C@H](O)[C@@H](O)[C@H](O)O[C@@H]2CO)[C@H](O)[C@@H](O)[C@H]1O`, the Potency entry in experiment [1], in [2], in [3], in experiment [4] and in experiment [9] was “inactive” in each case. Also, the result in experiment [5], in [6], in experiment [7] and in [8] was inactive.
Take `Cc1c(C(=O)NCCO)[n+](=O)c2ccccc2n1[O-]`: the Potency entry in [1], in experiment [3], in [4], in [9] and in experiment [10] was “inactive” in each case. Also, the call in experiment [5], in [6], in [7] and in [8] was inactive.
Take `NNS(=O)(=O)c1ccc(Oc2ccc(S(=O)(=O)NN)cc2)cc1`: the Potency entry in experiment [1], in experiment [2], in [3], in [4] and in experiment [9] was “inactive” in each case. In addition, the outcome in [5], in [6], in experiment [7] and in experiment [8] was inactive.
As to `CCN(CC)CCNC(=O)COc1ccc(Cl)cc1`, the Potency result in experiment [1], in experiment [2], in experiment [3], in experiment [4] and in experiment [9] was “inactive” throughout. Moreover, the molecule was classed as inactive in [5], in [6], in experiment [7] and in experiment [8].
Regarding `CCOC(=O)C1CC(=O)C(=C(O)C2CC2)C(=O)C1` (stereo not given), the Potency entry in experiment [1], in [2], in experiment [3], in experiment [4] and in [9] was “inactive” throughout. Moreover, the result in [5], in experiment [6], in experiment [7] and in experiment [8] was inactive.
As to `CCc1cc(Cl)c(OC)c(C(=O)NC[C@@H]2CCCN2CC)c1O`, the Potency result in experiment [1], in [2], in experiment [3], in experiment [4] and in [9] was “inactive” in each case. The result in experiment [5], in experiment [6], in experiment [7] and in [8] was inactive.
As to `O=C1CCN(c2ccccc2)N1`, the Potency entry in experiment [1], in [2], in experiment [3], in [9] and in [10] was “inactive” in each case. In addition, the call in [5], in experiment [6], in experiment [7] and in [8] was inactive.
`CC(C)CC(=O)OCc1ccccc1`: the Potency result in [1], in experiment [3], in experiment [4], in experiment [9] and in [10] was “inactive” in each case. The outcome in experiment [6], in experiment [7] and in [8] was inactive.
Turning to `Cc1cc2nc(N)sc2cc1C`, the Potency result in experiment [1], in experiment [3], in [4] and in [9] was “inactive” each time. In addition, the Potency in [10] was 49 µM (active). In addition, the call in experiment [5], in experiment [6], in experiment [7] and in [8] was inactive.
In the case of `NC(=O)Cc1cccc(C(=O)c2ccccc2)c1N`, the Potency entry in [1], in [3], in experiment [4], in [9] and in experiment [10] was “inactive” throughout. Also, the molecule was called inactive in experiment [5], in [6], in experiment [7] and in [8].
Turning to `CCCCNc1cc(C(=O)O)cc(S(N)(=O)=O)c1Oc1ccccc1`, the Potency entry in [1], in [3], in experiment [4] and in experiment [9] was “inactive” in each case. Besides, in [5], the fluorescence, relative to Rose Bengal is -0.242% [at 18.6 µM]. In experiment [6], the fluorescence, % of fluorescein control is 0.0391% [at 18.6 µM]. The fluorescence, % of triamterene in experiment [7] was 0.191% [at 18.6 µM]. In addition, the fluorescence, % of fluorescent control in experiment [8] was -0.225% [at 18.6 µM].
`COC(=O)N[C@H](C(=O)N[C@@H](Cc1ccccc1)[C@@H](O)CN(Cc1ccc(-c2ccccn2)cc1)NC(=O)[C@@H](NC(=O)OC)C(C)(C)C)C(C)(C)C`: the Potency entry in [1], in experiment [3] and in experiment [4] was “inactive” in each case. Also, the molecule was called inactive in experiment [5], in experiment [6], in experiment [7] and in experiment [8].
For the molecule `CC(C)NC[C@@H](O)COc1cccc2ccccc12`, the Potency entry in experiment [1], in experiment [3], in experiment [4] and in experiment [9] was “inactive” in each case. The outcome in experiment [5], in [6], in experiment [7] and in [8] was inactive.
As for `CC(C)NCC(O)COc1ccc(CCOCC2CC2)cc1` (stereo not given), the Potency result in [1], in experiment [3], in experiment [4], in experiment [9] and in experiment [10] was “inactive” throughout. The outcome in [5], in experiment [6], in experiment [7] and in experiment [8] was inactive.
With `CS(=O)(=O)c1ccc([C@@H](O)[C@@H](CF)NC(=O)C(Cl)Cl)cc1`, the Potency entry in experiment [1], in experiment [3], in experiment [9] and in experiment [10] was “inactive” throughout. Moreover, the fluorescence, relative to Rose Bengal in [5] was -0.165% [at 18.6 µM]. The fluorescence, % of fluorescein control in experiment [6] is -0.0021% [at 18.6 µM]. Besides, the fluorescence, % of triamterene in [7] was -0.0281% [at 18.6 µM]. Moreover, in [8], the fluorescence, % of fluorescent control is 0.0865% [at 18.6 µM].
With `CN1CCN(c2c(F)cc3c(=O)c(C(=O)O)cn(CCF)c3c2F)CC1`, the Potency entry in experiment [1], in experiment [3], in experiment [9] and in [10] was “inactive” in each case. In addition, the call in experiment [5], in experiment [6], in experiment [7] and in [8] was inactive.
As for `CCCCNCCCC`, the Potency entry in experiment [1], in [3], in [4] and in experiment [9] was “inactive” each time. The result in [5], in experiment [6], in experiment [7] and in experiment [8] was inactive.
On to `CCNCCO`, for which the Potency entry in experiment [2], in experiment [3], in experiment [4], in experiment [9] and in [10] was “inactive” in each case. Moreover, the molecule was called inactive in experiment [5], in experiment [6], in [7] and in experiment [8].
Turning to `CC(C)C(=O)OC/C=C/c1ccccc1`, the Potency result in experiment [1], in [3], in [4], in experiment [9] and in [10] was “inactive” in each case. In addition, the result in experiment [6], in experiment [7] and in experiment [8] was inactive.
With `C[C@@H]1CN(c2c(F)c(N)c3c(=O)c(C(=O)O)cn(C4CC4)c3c2F)C[C@H](C)N1`, the Potency entry in experiment [1], in [3], in experiment [4], in experiment [9] and in [10] was “inactive” each time. Further, the molecule was classed as inactive in experiment [5], in experiment [6], in [7] and in experiment [8].
`CN(C)C(=O)NC1(c2ccccc2)CCN(CCC[C@]2(c3ccc(Cl)c(Cl)c3)CCCN(C(=O)c3ccccc3)C2)CC1`: the Potency entry in experiment [1], in experiment [3], in experiment [4] and in [9] was “inactive” in each case. The fluorescence, relative to Rose Bengal in [5] was -0.128% [at 18.6 µM]. The fluorescence, % of fluorescein control in experiment [6] is 0.0153% [at 18.6 µM]. For the same molecule, the fluorescence, % of triamterene in experiment [7] is -0.0808% [at 18.6 µM]. The fluorescence, % of fluorescent control in [8] is -0.621% [at 18.6 µM].
